Screening results from PubChem.
Shown are actives, neighbours in structure and some others; about 4.6% of the full set was active somewhere.
tim10-1 inh – growth inhibitors of tim10-1 mutant yeast, primary screen, luminescence, uHTS. S. cerevisiae tim10-1 ts strain growth, BacTiter-Glo, 24 h. AID 463190, 2010. 330,000 tested, 2.2% active. inhibition, % at 20 µM;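 active means inhibition of at least 40%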;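 further: mutant grown at 25 °C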
tim23-1 inh – growth inhibitors of tim23-1 mutant yeast, primary screen, luminescence, uHTS. S. cerevisiae tim23-1 growth, BacTiter-Glo luminescence, 24 h. inhibition, % at 20 µM. 330,000 tested, 1.3% active;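 active means growth inhibition of the mutant yeast at or above 50%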;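 further: temperature-sensitive mutant grown at 25 °C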
NALP3 yeast inh – NALP3 inflammasome inhibitors in reconstituted yeast, primary screen, luminescence, uHTS. 330,000 tested, 0.39% active. inhibition, % at 10 µM. Yeast reconstituted NLRP3/ASC/caspase-1, beta-gal luminescence, 24 h;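 active means inhibition of 50% or more; inactive means inhibition below 50%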
TIM10 inh – growth inhibitors of isogenic TIM10 control yeast, primary screen, counter-screen for tim10-1 yeast inhibitor project, luminescence, uHTS; S. cerevisiae TIM10 strain growth, BacTiter-Glo luminescence, 24 h; inhibition, % at 10 µM; 330,000 tested, 1.4% active; AID 463195, 2010;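 active means inhibition of 40% or more at the single tested concentration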;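 further: wild-type TIM10 isogenic control strain grown at permissive 25 °C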
SKKanGAS inh – S. pyogenes SKKanGAS growth inhibitors in kanamycin, primary screen, streptokinase expression inhibitor project, SKKanGAS strain, BacTiter-Glo luminescence; 6 h; inhibition, % at 7.5 µM; 300,000 tested, 1.3% active;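 active means mean replicate score, as percent of positive control median, at least 50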;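 further: strain carries kanamycin resistance gene driven by streptokinase promoter and grows in 40 µg/ml kanamycin; loss of luminescence reflects streptokinase promoter inhibition or plain growth inhibition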
tim10-1 conf – growth inhibitors of tim10-1 mutant yeast, confirmation, single concentration, luminescence, S. cerevisiae; shares compounds with tim10-1 inh; S. cerevisiae tim10-1 ts strain growth, BacTiter-Glo, 24 h; inhibition, % at 20 µM; 7,400 tested, 56% active;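 active means inhibition of yeast growth at or above a set limit in either of two repeat tests at 20 µM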;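 further: tim10-1 mutant grown at permissive 25 °C to find synthetic lethal compounds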
TIM10 conf – growth inhibitors of wild-type TIM10 yeast, confirmation, counter-screen for tim10-1 synthetic lethality project, single concentration, luminescence, S. cerevisiae. 4,600 tested, 63% active. S. cerevisiae tim10 strain growth, BacTiter-Glo luminescence, 24 h. inhibition, % at 10 µM. shares compounds with TIM10 inh. AID 463215, 2010;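 active means inhibition of yeast growth at or above a set limit in either of two replicates at 10 µM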; further: this counterscreen used the strain with wild-type TIM10
Large screens that a line does not name were inactive (follow-up assays come after a bar, where shown).

O=Cc1coc2c(ccc3ccccc32)c1=O	tim10-1 inh 41, TIM10 inh 58 | tim10-1 conf 34 | TIM10 conf 78
O=C(Oc1ccc(/C=N/O)cc1)c1ccccc1Cl	tim10-1 inh 52, TIM10 inh 57 | tim10-1 conf 45 | TIM10 conf inactive
CC(=O)OC1CCC2(C)C(=CCC3C2CCC2(C)C3CC3OC4(CCC(C)CN4)C(C)C32)C1 (configuration not stated)	tim10-1 inh 41, TIM10 inh 44 | tim10-1 conf 34 | TIM10 conf inactive
CCOc1ccc2cc(/C=C/C(=O)c3ccco3)c(Cl)nc2c1	tim10-1 inh 49, TIM10 inh 42 | tim10-1 conf 36 | TIM10 conf inactive
COc1ccc(C(=O)C(CN2CCOCC2)c2ccccc2)cc1 (configuration not stated)	tim10-1 inh 55, TIM10 inh 48 | tim10-1 conf 54 | TIM10 conf 66
COc1cccc(CN(C(=O)c2ccccc2Cl)C2CCS(=O)(=O)C2)c1 (configuration not stated)	none
CCc1c(C)nc(SCC(=O)N2CC(C)OC(C)C2)[nH]c1=O (configuration not stated)	none
C/C(=N\Nc1nc(C)cc(-c2ccccc2)n1)c1ccccc1	none
Cc1ccc(Nc2nc(N)nc(CSc3nc4ccccc4s3)n2)cc1	tim10-1 inh 47, TIM10 inh 47 | tim10-1 conf inactive | TIM10 conf inactive
O=C(CCc1ccc(Oc2cc([N+](=O)[O-])cc([N+](=O)[O-])c2)cc1)N1CCCCC1	tim10-1 inh 57, TIM10 inh 54 | tim10-1 conf 35 | TIM10 conf 48
COc1ccc(C(=O)O/N=C(\N)Cc2ccc([N+](=O)[O-])cc2)c(OC)c1	tim10-1 inh 75, TIM10 inh 51 | tim10-1 conf 84 | TIM10 conf 57
Cc1cccc(N2CCN(C(c3cccs3)c3nnnn3C(C)(C)C)CC2)c1C (configuration not stated)	none
COc1ccc(O)c(C(=O)/C=C/c2cc3ccccc3o2)c1	tim10-1 inh 57, TIM10 inh 48 | tim10-1 conf 37 | TIM10 conf inactive
CC(C)=CC1C(C(=O)Nc2ccc(S(=O)(=O)N3CCOCC3)cc2)C1(C)C (configuration not stated)	none
Cc1cc(SCC(=O)Nc2cccnc2Cl)nc2ccccc12	none
CCOC(=O)C1(CCCc2ccccc2)CCN(C(=O)C2CCCN(C(N)=O)C2)CC1 (configuration not stated)	none
CN(C)CCCN(C(=O)c1cc(Cl)sc1Cl)c1nc2cc3c(cc2s1)OCO3	tim10-1 inh 63, TIM10 inh 46 | tim10-1 conf 55 | TIM10 conf 34
Cc1cccc(C)c1NC(=O)CNC(=O)c1cccnc1	none
CC1(C)Cc2c(cnn2-c2ccccc2)C(=O)/C1=N\NC(=O)c1ccncc1	none
COc1cc(/C=C2\SC(=S)N(Nc3ncc(C(F)(F)F)cc3Cl)C2=O)ccc1O	tim10-1 inh 48, TIM10 inh 51 | tim10-1 conf inactive | TIM10 conf 42
O=C(C#Cc1ccccc1)c1ccc([N+](=O)[O-])cc1	tim10-1 inh 43, TIM10 inh 55 | tim10-1 conf inactive | TIM10 conf inactive
CCn1c(/C=C/c2ccccc2Cl)nc2ccccc2c1=O	none
CC(C)(C)c1ccc(NC(=S)NCc2cccs2)cc1	tim10-1 inh 54, TIM10 inh 46 | tim10-1 conf 40 | TIM10 conf 33
CSc1ncccc1C(=O)N1CCCC(Nc2ccc(C)c(C)c2)C1 (configuration not stated)	none
CN1CCN(C(=O)CCN2C(=O)/C(=C/c3ccccc3Cl)SC2=S)CC1	tim10-1 inh 44, TIM10 inh 44 | tim10-1 conf inactive | TIM10 conf inactive
CC(C)(C)C1COc2ccccc2N1C(=O)c1cccc(Cl)c1 (configuration not stated)	none
C=CCc1cccc(CNc2nc3ccccc3n2CCC)c1O	tim10-1 inh 42, TIM10 inh 45 | tim10-1 conf inactive | TIM10 conf 36
